Source: PubChem (several laboratories)
phage Ecoli inh = growth loss of phage-infected E. coli, primary screen, RecBCD inhibitor project, absorbance, with phage, HTS; inhibition, % at 11.9 µM; hit rate 0.26% among 360,000; in the data active = inhibition above about 11%
E coli growth-1 = E. coli V3065 growth inhibition, primary screen, counter-screen for AddAB inhibitor project, absorbance, OD600; 18 h; inhibition, % at 11.9 µM; hit rate 0.27% among 330,000; AID 449728, 2010;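 active = inhibition above the campaign's mean inhibition across all tested compounds plus 3 SD, cut at about 9.9% in these data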;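 also: uninfected addAB+ strain grown without phage in ampicillin broth; 0% = DMSO wells and 100% = ciprofloxacin 0.95 µg/ml wells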
AddAB inh = growth inhibition of E. coli expressing H. pylori AddAB, primary screen, AddAB inhibitor project, absorbance; inhibition, % at 11.9 µM; hit rate 0.29% among 330,000; AID 435030, 2010; in the data active = inhibition above about 12%;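 also: 0% = vehicle wells of infected cells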
Tat export inh = E. coli Tat export inhibitors, primary screen, MC4100, TorA-mCherry reporter, fluorescence, single point; AID 488895, 2010; hit rate 0.036% among 340,000; inhibition, % at 10 µM;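 active = mean replicate inhibition at least 50% and at least half of replicates individually reaching 50%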;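 also: exported cargo escapes ClpAP degradation while cytoplasmic cargo is degraded and loses fluorescence; 0% = median of neutral control wells and 100% = median of NaSCN control wells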
E coli growth-2 = E. coli growth inhibition, primary screen, OD600. Escherichia coli growth, 23 h; active compounds read low. OD600 absorbance (concentration not given with the values). hit rate 0.21% among 330,000;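 active = OD600 absorbance below the run mean of sample wells minus 3.6 SD, in any replicate, cut at about 0.56 in these data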
The depositor's hits bear a star; · = not tested or not shown. The list is not random: actives were taken first. Their share in the collection is about 0.51%.

SMILES	phage Ecoli inh	E coli growth-1	AddAB inh	Tat export inh	E coli growth-2
Cc1ccnc(NC(=O)c2ccc([N+](=O)[O-])s2)c1	7	10	14*	-8	0.6
Cc1ccn2c(Nc3ccc4c(c3)OCO4)c(-c3ccccn3)nc2c1	2	3	6	-12	0.43*
COc1cccc(N(CC(=O)NN=C(C)c2cccs2)S(C)(=O)=O)c1	·	·	·	·	0.67
C=CCn1c(=O)c(C(=O)NCCNCC)c(O)c2ccccc21	4	-3	-1	-11	0.66
C/C=C1\NC(=O)[C@H](CC(N)=O)N(C)C(=O)C([C@@H](C)O)NC(=O)C(CCCc2ccc(OC)cc2)NC(=O)[C@H](C(C)C)NC(=O)/C(=C\C)NC(=O)[C@H](O)[C@@H](C[C@@H](O)CCCCCCC)NC(=O)[C@H](C)NC(=O)CN(C)C(=O)[C@H](CCC(N)=O)NC1=O (stereo not given in full)	1	·	·	12	0.52*
COc1ccc(C(NC(=O)c2cccnc2)c2cc(Cl)c3cccnc3c2O)cc1OC (stereo not given)	20*	23*	25*	-6	0.67
Nc1cccc([N+](=O)[O-])c1	-2	3	2	-9	0.65
CN1CCC(NCCC(c2ccc(F)cc2)c2ccc(Cl)cc2)CC1 (stereo not given)	1	·	·	3	0.51*
CC[C@@]12C(=O)N(c3ccc(OC)cc3)C(=O)N1C(c1ccc(Cl)cc1)C1C(=O)N(C3CCCCC3)C(=O)C12 (stereo not given in full)	·	·	·	·	0.71
Nc1nc(Nc2ccccc2)nc2ccccc12	2	-3	1	1	0.53*
Cc1noc(C)c1S(=O)(=O)N(C)CC1Oc2c(NC(=O)NC(C)C)cccc2C(=O)N(C(C)CO)CC1C (stereo not given)	·	·	·	·	0.71
CN(C)C1CCN(Cc2cc(COCc3ccccc3)c3cccnc3c2O)C1 (stereo not given)	·	10*	8	10	·
O=C(O)c1ccccc1C(=O)Nc1ccc(S(=O)(=O)Nc2nccs2)cc1	8	11*	10	-8	0.62
COc1ccc2nc(C)cc(NN=Cc3ccccc3)c2c1	·	·	·	·	0.44*
CC1CN(C(C)CO)C(=O)c2cc(NC(=O)NC3CCCCC3)ccc2OC1CN(C)S(C)(=O)=O (stereo not given)	·	·	·	·	0.65
C=CCOc1cccc(C(=O)N2CCCC(CCC(=O)NCc3ccccc3F)C2)c1 (stereo not given)	2	-2	2	50*	0.67
CCn1cc(C(=O)N2CCN(c3cccc(C)c3C)CC2)c(=O)c2ccc(C)nc21	-1	-1	0	11	0.42*
Cc1cc(/C=C2\Sc3ccccc3N2C)cc(C)[n+]1CC1CCCO1 (stereo not given)	3	·	·	-16	0.46*
O=C(O)c1cn(C2CCCCC2)c2ccccc2c1=O	1	1	0	2	0.65
NC(=S)NN=C1CCSc2ccc(Cl)cc21	·	·	·	·	0.69
Cc1cccc(-c2nnc(NC(=O)c3ccc(Cl)cc3)o2)c1	-2	-1	3	-1	0.52*
CC1CN(C(C)CO)C(=O)c2cccc(NC(=O)Cc3ccccc3)c2OC1CN(C)Cc1ccccc1 (stereo not given)	·	·	·	·	0.69
CCOc1ccc(S(=O)(=O)Nc2ccc(C(=O)NN=Cc3c(C)nn(-c4ccccc4)c3N3CCCC3)cc2)cc1	·	·	·	·	0.68
CO[C@@]1(NC(=O)C2SC(=C(C(N)=O)C(=O)O)S2)C(=O)N2C(C(=O)O)=C(CSc3nnnn3C)CSC21 (stereo not given in full)	·	·	·	·	0.061*
CCS(=O)(=O)c1ccc(OC)c(N=Nc2ccc(O)c3ncccc23)c1	7	6	8	-9	0.66
SMILES	phage Ecoli inh	E coli growth-1	AddAB inh	Tat export inh	E coli growth-2
CC(C)C(NC(=O)c1ccccc1)C(=O)OCC(=O)NCCc1ccc(F)cc1 (stereo not given)	·	·	·	·	0.67
Cn1nccc1C(=O)NN=Cc1cccnc1	·	·	·	·	0.66
O=[N+]([O-])c1cc(C(F)(F)F)ccc1NCCNC(=S)Nc1ccc(Cl)cc1	7	10*	9	12	0.61
COc1cccc(C2CC=C(C(=O)O)C(c3ccccc3)N2S(=O)(=O)c2ccc(C)cc2)c1 (stereo not given)	·	·	·	·	0.69
COC(=O)C1CC2CCC(O)CC2N1Cc1ccc(OC)cc1 (stereo not given)	·	·	·	·	0.68
CC(C)N1CCc2c(sc(NC(=O)c3ccc(S(=O)(=O)N4CCc5ccccc54)cc3)c2C(N)=O)C1	·	-1	1	62*	0.72
CC(c1ccccc1)n1nnc(COCc2ccccc2)c1C#CCOCc1ccccc1 (stereo not given)	·	·	·	·	0.7
O=c1[nH]c2ccc(NC(=NS(=O)(=O)c3ccccc3)c3ccccc3)cc2[nH]1	·	·	·	·	0.68
O=C(CNC(=O)c1ccc(Br)cc1)NN=Cc1cccnc1	·	·	·	·	0.66
Cc1ccc(C(=O)NNC(=O)c2cc3ccccc3cc2O)cc1	7	-1	11	-11	0.66
N#Cc1ccc(-c2nc3cc(Cl)ccc3c(=O)n2O)cc1	-6	-8	-7	3	0.63
CCCCn1c(CNC(=O)CC)nc2ccccc21	2	-2	1	-9	0.72
Cc1nc(N)c(Cc2ccc(Cl)cc2Cl)c(N)n1	5	3	5	-10	0.48*
CC(=O)OCC1=C(C(=O)O)N2C(=O)[C@@H](NC(=O)CSc3ccncc3)[C@H]2SC1	6	·	·	-8	0.22*
CN1C(=O)C(N=Nc2ccc([N+](=O)[O-])cc2)SC1=S (stereo not given)	-3	·	·	6	0.45*
COC(=O)c1cc(=O)n(CCc2ccc(OC)cc2)c(=Nc2ccc(F)c(Cl)c2)s1	2	-2	0	0	0.81
CCCCCCCCCCCCCCCC(=O)OC(CC(=O)O)C[N+](C)(C)C (stereo not given)	2	-2	-2	54*	0.64
Cc1cc(OCCCCn2ccnc2)cc(C)c1Cl	4	-1	0	10	0.5*
CC1CCCCC1NC(=O)C1CCN(S(=O)(=O)c2ccc(-n3cnnn3)cc2)CC1 (stereo not given)	3	38*	10	6	0.77
CCC(C)C(N)C1=NC(C(=O)N[C@@H](CC(C)C)C(=O)N[C@H](CCC(=O)[O-])C(=O)N[C@H](C(=O)N[C@H]2CCCCNC(=O)[C@H](CC(N)=O)NC(=O)[C@@H](CC(=O)[O-])NC(=O)[C@H](Cc3cnc[nH]3)NC(=O)[C@@H](Cc3ccccc3)NC(=O)[C@H]([C@@H](C)CC)NC(=O)[C@@H](CCCN)NC2=O)[C@@H](C)CC)CS1.[Zn+2] (stereo not given in full)	·	·	·	54*	·
O=C(CCN1CCCCC1)NNC(=S)NC(=O)c1ccc(Br)cc1	-3	-1	0	-1	0.6
CCOC(=O)c1sc(NC(=O)Nc2ccccc2)cc1C	11	6	9	-11	0.53*
COc1ccc(NN=C(C=NO)C(=O)c2ccc(OC)cc2)cc1	·	·	·	·	0.74
COc1ccc2c3c(cccc13)C(=O)N(O)C2=O	4	0	0	-15	0.38*
CC1CCC(=O)N(C(CSc2ccccc2)Cc2ccccc2)CC1 (stereo not given)	·	·	·	·	0.69
SMILES	phage Ecoli inh	E coli growth-1	AddAB inh	Tat export inh	E coli growth-2
Cc1cc(Cl)c2ccc3ccccc3c2n1	3	0	0	-2	0.69
CN(C)S(=O)(=O)c1cccc(NC(=S)N/N=C/c2ccc(O)c(O)c2O)c1	11*	·	·	7	·
N#CC(C#N)=NNc1ccc([N+](=O)[O-])cc1	6	1	3	25	0.33*
NC(N)=NN=Cc1ccc(OCc2ccc(Cl)cc2)cc1	·	·	·	·	0.045*
Cc1ccc(S(=O)(=O)NN=Cc2ccc([N+](=O)[O-])o2)cc1C	·	·	·	·	0.48*
CC1C(NC(=O)C(=NOC(C)(C)C(=O)O)c2csc(N)n2)C(=O)N1S(=O)(=O)O (stereo not given)	·	·	·	·	0.059*
